Pf Dd2 growth = inhibitors of Plasmodium falciparum Dd2 growth; P. falciparum Dd2 growth, SYBR Green, 72 h; Potency, µM (top dose mostly 28.9 µM), most hits filed as inhibitors; 120,000 tested, 4.3% active; active = well fitted inhibition curve with a large enough effect; also: nearly all actives have a fitted effect of over 65% in size
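Readout: SYBR Green fluorescence, 485 nm excitation, 535 nm emission, after ~16 h lysis at 37C. Before that, Dd2-infected red cells (2.5% hematocrit) grew 72 h with compound, 29 uM top final concentration.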
Large screens that a line does not name were inactive. This excerpt belongs to a sample that is enriched for hits.

Cc1ccc(-c2nnc(Nc3cccc(C(F)(F)F)c3)c3ccccc23)cc1S(=O)(=O)N1CCOCC1	Pf Dd2 growth 10µM
CC(=O)N1CCCC(c2nn(C)c(=O)n2Cc2ccccc2)C1 (stereo not drawn)	none
CS(=O)(=O)NC[C@H]1Cn2c(-c3ccc4c(c3)OCCO4)cnc2CO1	none
CCOc1ccc(C2c3cc(OCC)c(OCC)cc3CC(=O)N2c2ccc(C(=O)O)cc2)cc1OCC (stereo not drawn)	none
COc1cccc(C(=O)N2CCC(N3C[C@H](O)C[C@H]3C(=O)NC3CC3)CC2)c1	none
COc1ccc(CN[C@H]2C[C@@H](Cc3cc(CN4CCOCC4)on3)C2(C)C)cc1	none
O=C1CCC2(CCCO2)CCN1Cc1ccc(C(F)(F)F)cc1 (stereo not drawn)	none
O=C(NCc1nnc2ccc(-c3ccc(F)cc3)nn12)c1cccc(C(F)(F)F)c1	none
O=C(Cn1ccn2nc3c(c2c1=O)CCCC3)NCCc1ccccc1	none
NC1CCCCN(C(=O)c2csc(Cc3ccccc3)n2)C1 (stereo not drawn)	none
COc1cccc(C(=O)N2CCC(C(NC(=O)c3ccc(F)cc3)C(=O)N3CCCC3)CC2)c1 (stereo not drawn)	none
CC(C)CNc1ccc2c(n1)C(C)(C(=O)N1CCC1)CN(Cc1ccccc1)C2 (stereo not drawn)	none
COc1ccc(Cc2ncc3c(n2)CN(C(=O)C(CO)NC(C)=O)C3)cc1 (stereo not drawn)	none
COc1ccc(C(=O)Nc2ccc3c(N4CCCCC4)ncnc3c2)cc1	none
CC1=C(C(=O)OC(C)C)C(c2ccccc2)N2C(CC(=O)NCC3CCCO3)=CSC2=N1 (stereo not drawn)	none
Cn1cncc1-c1nnc([C@H]2CCN(Cc3cccc(C#N)c3)C2)o1	none
CN1C(=O)Cc2cc(S(=O)(=O)Nc3cccn4nc(C5CC5)nc34)ccc21	none
CCN(CC)C(=O)c1ccc(Nc2nnc(-c3ccc(C)c(S(=O)(=O)NC)c3)c3ccccc23)cc1	Pf Dd2 growth 3.16µM
O=C(N[C@@H]1C[C@H](Cn2cc(CN3CCS(=O)(=O)CC3)nn2)[C@@H](O)[C@H]1O)c1cncnc1	none
CCCNC(=O)c1ccc(S(=O)(=O)NCC2(O)CCCNC2)cc1 (stereo not drawn)	none
COC(=O)C1=C(C)N=C2SC=C(CC(=O)NC3CC3)N2C1c1ccc(C)cc1C (stereo not drawn)	none
CCN1c2cc(C(=O)NCc3ccccc3C)ccc2C(=O)N2CCCCCC21 (stereo not drawn)	Pf Dd2 growth 6.3µM
CCn1c(CO)nnc1C1CC(NC(=O)CCn2c(=O)[nH]c3ccccc32)C1 (stereo not drawn)	none
Cn1ccnc1CN1C(=O)CO[C@H]2CN(C(=O)NCc3ccccc3)C[C@H]21	none
COc1ccc(CNC2(Cc3cc(C(=O)N4CCCCC4)on3)COC2)cc1	none
CCc1c(C)sc2c1CCN(Cc1cccc(OC)c1)C2c1ccccc1 (stereo not drawn)	Pf Dd2 growth 7.9µM
CNc1nccnc1-c1ccccc1S(=O)(=O)NC(C)(C)C	none
COc1ccc(NC(=O)c2nc(C(O)c3ccccc3)oc2C)cn1 (stereo not drawn)	none
COc1ccc2c(c1)OCC(CNC(=O)c1scc3c1OCCO3)C2 (stereo not drawn)	none
COCc1noc(CNc2cc(-c3ccccc3F)nc3ccnn23)n1	none
CCCc1cc(CN(C)c2nc(CCN)nc3sc(C)c(C)c23)[nH]n1	Pf Dd2 growth 10µM
Cc1ccc(S(=O)(=O)N2CCCC(CCC(=O)NCc3ccccn3)C2)cc1 (stereo not drawn)	none
COc1ccc(/C=C/c2ccc3c(c2)C(=O)N2C[C@@H](NC(=O)CC(C)(C)CC(=O)O)C[C@H]2C(=O)N3)cc1	Pf Dd2 growth 14.1µM
CNC(=O)CCn1ncc2cc(OCc3ccccc3-c3cc(F)ccc3C)ccc21	Pf Dd2 growth 3.16µM
CC(=O)N1CCC(N(Cc2ccco2)C(=O)Nc2ccc(C)c(Cl)c2)CC1	none
COc1ccc(C2=CC(c3ccccc3Cl)n3nc(-c4ccc(C)cc4)nc3N2)cc1 (stereo not drawn)	Pf Dd2 growth 11µM
CC(C)NC(=O)N1CCCC1c1noc(CCC(=O)NC2CC2)n1 (stereo not drawn)	none
Cc1cc(C)c(Cn2c(=O)n(Cc3ccccc3)c(=O)c3c(C)c(C)sc32)c(C)c1	none
CCn1c(=O)cc(OCC(=O)N2CCN(c3cccc(C)c3C)CC2)c2ccccc21	none
CC1=C[C@@H](CNC(=O)c2ccccc2)[C@H](C(C)C)C[C@H]1Cc1nnc(-c2cncn2C)o1	none
O=C(Cn1cc(C(=O)c2ccco2)c2ccccc21)Nc1ccccc1C(F)(F)F	none
O=C(c1n[nH]c2c1CCCCCC2)N1CCC(c2nc(C3CCOCC3)no2)C1 (stereo not drawn)	none
Cc1nc2ccccc2n1CCc1nc2c3ccccc3nc(SCC(=O)Nc3ccc(Br)cc3F)n2n1	none
COc1ccccc1CNC(=O)C1(CCO)CCN(Cc2ccccc2)C1 (stereo not drawn)	none
c1csc(-c2nc3ccccn3c2Nc2ccc3c(c2)OCCO3)c1	none
CCOC(=O)c1[nH]c(C)c(CCC(=O)N2CCN(c3cc(Cl)ccc3C)CC2)c1C	Pf Dd2 growth 0.562µM
CN(Cc1cccn1C)C(=O)c1ccc(C(F)(F)F)cc1	none
CCc1ccc(C(=O)c2cn(CC(=O)Nc3cc(OC)ccc3OC)c3ccc(C)cc3c2=O)cc1	Pf Dd2 growth 10µM
CN1C(=O)c2ccccc2CC12CN(C(=O)c1ccc(Cl)cc1)C2	none
